Assay outcomes deposited in PubChem by National Center for Advancing Translational Sciences (NCATS).
HepG2 viability: qHTS for Inhibitors of TGF-b: Cytotox Counterscreen; 0.76% of 410,000 active; HepG2 CAGA-GFP viability, ATP luminescence, 18 h; Potency, µM (highest dose often 46.1 µM), inactives show at the top dose activity change, negative = cytotoxicity, usual class: cytotoxic
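HepG2 CAGA-GFP cells (1000/well, DMEM with 1% FBS) received compound, then TGF-beta at 500 pg/mL final, and were incubated 18 hours at 37 degrees C. Viability was read by CellTiter-Glo luminescence. Media-only wells were set as complete cell-killing and DMSO as no toxicity.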
TGFb inhibitor: qHTS for Inhibitors of TGF-b | HepG2 CAGA-GFP TGF-b/SMAD3 reporter, GFP fluorescence, 18 h; TGF-beta stimulated, 500 pg/mL final | Potency, µM (doses to about 46.1 µM), inactives show top-dose activity, negative = inhibition, most hits filed as inhibitors | 1.2% of 410,000 active; also: % is scaled to controls: 0 for no effect and ±100 for the full control effect; nearly all actives have a fitted effect of over 65% in size
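Smad-responsive CAGA-GFP expression was quantified in HEPG2 cells exposed to compounds and 500 pg/mL final TGF-beta for 18 h at 37 degrees C; unstimulated wells defined full inhibition.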
HT1080-NT tox: qHTS for induction of synthetic lethality in tumor cells producing 2HG: qHTS for the HT-1080-NT fibrosarcoma cell line; Potency, µM (top dose mostly 46.1 µM), for the others: at the highest dose activity, negative = less viability, most hits filed as cytotoxic; 1.6% of 360,000 active; HT-1080-NT fibrosarcoma viability, CellTiter-Glo ATP luminescence, 48 h;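 also: NT is the 2HG producing partner of a matched IDH1 knockdown line; 0% = DMSO-treated cells and -100% = media-only wells without cells; nearly all actives have a fitted effect of over 55% in size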
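Fibrosarcoma NT cells, 750 per well in 5% FBS RPMI, were exposed to compound for 48 hours. Viability: CellTiter-Glo luminescence.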
HT1080 IDH1KD tx: qHTS for induction of synthetic lethality in tumor cells producing 2HG: qHTS for the HT-1080-IDH1KD cell line; Potency, µM (series often up to 46.1 µM), for the others: at the highest dose activity, negative = toxicity, hits mostly cytotoxic; HT-1080 IDH1 knockdown viability, ATP luminescence, 48 h; AID 686971, 2013; 2% of 360,000 active;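 also: 0% = DMSO wells and -100% = cell-free medium wells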
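IDH1KD HT-1080 cells, 750/well, RPMI + 5% FBS; compound pinned after 2 h settling; 48 h, 37 °C; CellTiter-Glo luminescence; % activity normalised to DMSO and no-cell wells; curves fitted, classed by r2 and efficacy.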
TDP1 cell CPT: qHTS for Inhibitors of human tyrosyl-DNA phosphodiesterase 1 (TDP1): qHTS in cells in presence of CPT. Potency, µM (doses to about 46.2 µM), for the others: at the highest dose activity change, negative = growth inhibition, usual class: inhibitors. chicken DT40 Tdp1-/-;hTDP1 cells + 20 nM CPT, ATP luminescence, 48 h. 12% of 420,000 active; also: % is scaled to controls: 0 for no effect and ±100 for the full control effect; nearly all actives have a fitted effect of over 55% in size
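Chicken DT40 Tdp1-/- cells stably complemented with human TDP1 were seeded at 400 cells/well in medium containing 20 nM camptothecin, exposed to pin-transferred compounds, and grown at 37 °C for at least 48 hr. Viability was read as ATP luminescence.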
TDP1 cell noCPT: qHTS for Inhibitors of human tyrosyl-DNA phosphodiesterase 1 (TDP1): qHTS in cells in absence of CPT | AID 686978, 2013 | Potency, µM (highest dose often 46.2 µM), without a hit: top-dose activity change, negative = growth inhibition, most hits filed as inhibitors | 15% of 420,000 active | DT40 Tdp1-/- hTDP1 cells, no CPT, ATP luminescence, 48 h; also: % is scaled to controls: 0 for no effect and ±100 for the full control effect; nearly all actives have a fitted effect of over 55% in size
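DT40 Tdp1-/-;hTDP1 cells, no CPT (DMSO vehicle only), 400 cells/well; compounds pin-transferred; ≥48 hr, 37 °C; CellTiter-Glo 30 min RT dark, luminescence read.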
* = called active by the depositor; ? = inconclusive; . = not tested or not shown; [ ] = dose if it differs, or a comment. An excerpt weighted towards active compounds, which were near 17% of everything screened. Calls follow the shape of the dose curve; as a rule, active = well fitted curve in the direction sought with a large enough effect; inconclusive = small, poorly fitted or top-dose-only effect, or another doubt; inactive = no such curve, though single readings can be large; an effect the other way counts as inactive or inconclusive. Potency is read from the fitted curve at half-maximal effect.

SMILES	HepG2 viability	TGFb inhibitor	HT1080-NT tox	HT1080 IDH1KD tx	TDP1 cell CPT	TDP1 cell noCPT
COc1ccc(N=C2SC(CC(=O)Nc3ccccc3F)C(=O)N2Cc2ccco2)cc1 (configuration not stated)	-3.6%	-4.9%	-3.4%	-3.0%	-27.7%	?
CCOc1ccc(N2CC(C(=O)Nc3nnc(C4CCCCC4)s3)CC2=O)cc1 (configuration not stated)	-5.0%	-13.3%	15.6%	13.1%	?	?
Cc1cc(C(=O)Cn2c(CO)nc3ccccc32)c(C)n1C	-0.9%	-11.5%	0.0%	-8.7%	?	16.4µM*
Cc1nc2oc3c(NCc4ccccc4)ncnc3c2c2c1COC(C)(C)C2	-0.7%	-14.1%	-15.6%	-16.4%	?	18.4µM*
CCOC(=O)c1cc2c(=O)n3cccc(C)c3nc2n(Cc2ccco2)c1=NC(=O)c1cccnc1	-1.9%	17.2%	16.1%	10.2%	16.4µM*	?
CCOc1ccc(CCN2C(=O)C(=O)N([C@@H](Cc3ccc(O)cc3)CN3CCC[C@H]3CN3C(=O)C(=O)NC[C@@H]3Cc3ccccc3)C[C@@H]2Cc2ccc(O)cc2)cc1	.	.	-11.5%	-20.2%	?	?
N#CC(C(=S)Nc1ccccc1)c1nc2ccccc2[nH]1 (configuration not stated)	-22.5%	?	-8.3%	1.5%	5.17µM*	5.17µM*
CC(=O)c1ccc(C(=O)NCC2Cc3cccc(-c4ncccn4)c3O2)cc1 (configuration not stated)	.	.	.	.	2.6%[9.04 µM]	-23.5%
COc1ccc(CN2C(=O)c3ccccc3C2c2nnnn2Cc2ccccc2)cc1OC (configuration not stated)	.	.	0.5%	5.9%	?	?
Cc1ccc(-c2c[n+](CC(=O)Nc3nc(-c4ccc(F)cc4)cs3)c3n2CCC3)cc1	17.8µM*	?	20.6µM*	23.1µM*	11.6µM*	10.3µM*
C[C@@H]1CN([C@@H](C)CO)C(=O)c2cc(Br)cnc2O[C@H]1CN(C)Cc1cccc(C(=O)O)c1	-50.0%	-3.1%	-11.5%	-20.8%	2.9%	-27.5%
CCc1sc(C(=O)Nc2ccc3c(c2)OCO3)cc1C	-3.1%	?	-5.7%	-3.5%	-2.8%	?
Cc1ccccc1C(=O)Nc1cccc(-c2nnc(SCC(=O)NCc3ccco3)n2C)c1	-2.8%	-7.3%	.	.	-27.8%	-28.4%
Cc1ccc(S(=O)(=O)N2CCCC2CNC(=O)C(=O)NCc2ccc3c(c2)OCO3)cc1 (configuration not stated)	-17.3%	-15.8%	-13.1%	-15.0%	?	?
Cc1ccc(C)c(C(=O)C[n+]2cccc(Br)c2)c1	-9.0%	4.0%	.	.	7.1%	?
COc1ccc(CCN2CN(S(=O)(=O)c3ccc(C)cc3)c3nc4ccccc4nc32)cc1OC	-0.4%	-1.7%	5.8%	-1.5%	23.1µM*	?
CC1CCN(CC(O)COC2CC(C)CCC2C(C)C)CC1 (configuration not stated)	-23.9%	-13.9%	?	-22.5%	?	16.4µM*
CCCCC(Sc1nc2cc3c(cc2c(=O)n1CCCC(=O)NCc1ccc(OC)cc1)OCO3)C(=O)OCC (configuration not stated)	2.8%	-0.6%	.	.	4.61µM*	4.61µM*
O=C(CSc1nnc(-c2ccncc2)n1-c1ccc(Cl)cc1)NCc1cccs1	-18.4%	-3.3%	6.4%	9.7%	-10.1%	-10.7%
CCOC(=O)c1c(Nc2ccccc2OCCOC)n[nH]c1C	-23.5%	-6.0%	14.5%	10.1%	?	-19.5%
O=C(c1ccccn1)N1CCCC(N2CCN(c3cccc(C(F)(F)F)c3)CC2)C1 (configuration not stated)	-8.5%	-10.0%	-9.6%	-4.5%	?	14.6µM*
CC(C)=CCC12Oc3cc(O)ccc3C1(O)Oc1cc(O)c([C@H]3C=C(C)CC(c4ccc(O)cc4O)[C@H]3C(=O)c3ccc(O)cc3O)c(O)c1C2=O (some centres not stated)	-98.1%	?	?	?	?	25.9µM*
O=C1NC[C@H](Cc2ccccc2)N(C[C@H]2CCCN2C[C@H](Cc2ccccc2)N2C[C@H](Cc3ccccc3)N(CCc3ccccc3)C(=O)C2=O)C1=O	-34.4%	?	?	?	?	16.4µM*
COc1ccccc1NC(=O)Nc1nc(C(N)CC(C)C)cs1 (configuration not stated)	-82.7%	?	-5.5%	-19.3%	2.59µM*	0.259µM*
COc1ccc(OC)c(N(CCN2C(=O)c3ccccc3C2=O)C(=O)C2CCC(=O)C2C)c1 (configuration not stated)	-0.4%	3.7%	4.6%	-0.6%	-2.2%	5.6%
SMILES	HepG2 viability	TGFb inhibitor	HT1080-NT tox	HT1080 IDH1KD tx	TDP1 cell CPT	TDP1 cell noCPT
O=C(CNC(=S)N(CCCN1CCOCC1)Cc1cccs1)N1CCCC1	8.3%	13.3%	0.4%	-1.8%	3.1%	-6.5%
Cc1ccc(NC(=O)CSc2nc3ccccc3c(=O)n2CCCN2CCCCC2)cc1C	17.8µM*	?	-14.3%	?	25.9µM*	?
CC(C)CC(N)c1csc(Nc2cnccn2)n1 (configuration not stated)	-30.4%	?	-27.0%	-11.4%	13µM*	9.2µM*
Cc1nn(C(C)C(=O)c2cccc(Cl)c2)c(C)c1[N+](=O)[O-] (configuration not stated)	2.9%	-4.9%	-3.8%	-11.0%	12.5%	-1.6%
C[C@H](NC(=O)N1CCn2c1nc1ccccc12)C(=O)N1CCCCC1	-1.2%	-0.2%	13.6%	10.0%	16.4µM*	?
CC1CCN(c2ccccc2NC(=O)c2ccc(N3CCOCC3)c([N+](=O)[O-])c2)CC1	0.1%	-6.6%	2.5%	6.7%	0.6%	-6.1%
Cn1c(=O)c(-c2ccc(F)cc2)nc2cnc(Nc3ccccc3)nc21	.	.	.	.	-0.7%	-3.8%
COc1ccc(NC(=O)COC(=O)C23CC4CC(CC(NC(C)=O)(C4)C2)C3)cc1S(=O)(=O)N1CCOCC1	2.8%	-8.4%	-1.1%	2.1%	25.9µM*	16.4µM*
CCC(=O)N(CCC(Cc1ccccc1)c1ccco1)Cc1ccco1 (configuration not stated)	19.7%	-24.1%	-7.2%	-10.5%	18.4µM*	14.6µM*
CN(c1ccccc1)c1ncnc2c1cnn2C	3.1%	9.7%	.	.	-13.9%	?
CC(=O)OC1CC[C@@]2(C)C(CCC3C2CC(=O)[C@@]2(C)C3CC3CC(C)=CC(=O)C32)C1 (some centres not stated)	-3.3%	-20.3%	0.1%	-0.5%	18.4µM*	14.6µM*
COc1ccc(NC(=S)N(CCN(C)C)C(C)c2ccco2)cc1Cl (configuration not stated)	3.3%	-4.7%	-3.7%	11.6%	-25.8%	16.4µM*
O=C(Cc1ccccc1)N/N=C/c1ccc2c(c1)OCO2	-19.3%	-24.4%	3.8%	11.1%	10.7%	-26.6%
COc1ccc(-c2cc(C(=O)NCC3CCCO3)c3ccccc3n2)c(OC)c1 (configuration not stated)	-2.0%	18.9%	-0.4%	1.2%	?	?
O=C(Nc1ccc(NC(=O)c2ccco2)nc1)c1ccco1	-30.8%	-6.0%	-25.5%	-11.8%	-1.6%	-19.1%
